From the supplement of paper PMC3334620
Whole data set: some 33,000 sequences, median “E-score (-0.5 to 0.5)” near -0.054, cut for the highest 2% near 0.35. This is one part of a sample in which the highest values are shown more often than they occur.

target: T1, Stb5 (UniProt P38699); assay: PBM E-score (8-mer binding enrichment) (E-score (-0.5 to 0.5)); higher = stronger / more preferred TF binding; conditions: protein concentration: 200 nM; construct: GST-full length
T1 sequence: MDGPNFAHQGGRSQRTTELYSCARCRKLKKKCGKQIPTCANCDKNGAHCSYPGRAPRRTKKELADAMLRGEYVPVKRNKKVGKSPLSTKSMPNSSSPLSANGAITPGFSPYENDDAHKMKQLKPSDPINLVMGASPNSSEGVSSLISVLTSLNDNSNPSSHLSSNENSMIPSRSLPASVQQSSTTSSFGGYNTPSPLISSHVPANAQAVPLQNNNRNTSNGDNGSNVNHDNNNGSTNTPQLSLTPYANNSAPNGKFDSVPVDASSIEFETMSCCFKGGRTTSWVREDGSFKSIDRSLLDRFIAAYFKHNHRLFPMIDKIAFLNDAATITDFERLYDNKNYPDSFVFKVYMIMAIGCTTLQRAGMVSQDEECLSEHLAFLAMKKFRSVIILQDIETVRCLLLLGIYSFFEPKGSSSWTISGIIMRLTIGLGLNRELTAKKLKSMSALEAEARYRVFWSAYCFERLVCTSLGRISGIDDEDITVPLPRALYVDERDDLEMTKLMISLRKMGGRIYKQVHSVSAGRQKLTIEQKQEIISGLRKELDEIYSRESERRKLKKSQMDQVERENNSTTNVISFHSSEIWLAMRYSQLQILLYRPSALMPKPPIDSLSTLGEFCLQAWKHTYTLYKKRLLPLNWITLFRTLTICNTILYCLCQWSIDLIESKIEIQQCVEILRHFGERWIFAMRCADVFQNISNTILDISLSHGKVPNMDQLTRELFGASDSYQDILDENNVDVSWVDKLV
Procedure, shortened: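 Universal all-10-mer Agilent arrays, double-stranded by primer extension on fresh or once-stripped slides, were probed with about 100-200 nM GST-tagged yeast transcription factors made by PURExpress. Fluorescent anti-GST detected bound protein, and masliner normalised the scans. E-scores from the Universal PBM Analysis Suite were given to each ungapped eight-base word pooled with its reverse complement.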

First: CCACATTC
Second: TAAATGCA
The “PBM E-score” value of the first is higher: -0.0853 for the first, -0.18 for the second.

Compared with CATGCGGA, ACACCTCC is lower in “PBM E-score” value: 0.167 for the first, 0.0978 for the second.

First: CATAGCGC
Second: ATTGAGCC
The “PBM E-score” value of the first is higher: 0.161 for the first, 0.0599 for the second.

Compared with CCGGAGCC, ACCTCACA is lower in “PBM E-score” value: 0.182 for the first, -0.181 for the second.

First: TCAAGTAA
Second: CGGTGAAC
The “PBM E-score” value of the first is lower: -0.0626 for the first, 0.177 for the second.

Going from GGGTGACA to TGGTGACA, the “PBM E-score” value falls from 0.0889 to 0.0421.

Compared with CGGTGACA, CGGTGAAG is lower in “PBM E-score” value: 0.42 for the first, 0.12 for the second.

Compared with CGGTGAAA, CACTGCCC is lower in “PBM E-score” value: 0.41 for the first, -0.0546 for the second.

Going from ACCCTGAC to AATCGCCC, the “PBM E-score” value rises from -0.0664 to -0.00317.

Going from CACCGCCC to AACCGCCC, the “PBM E-score” value falls from 0.41 to 0.107.

First: GACCGCCC
Second: CACCGCCA
The “PBM E-score” value of the first is lower: 0.322 for the first, 0.408 for the second.

First: TACCGCCA
Second: CACCGCAG
The “PBM E-score” value of the first is lower: 0.323 for the first, 0.344 for the second.

Compared with CAGCGCCG, CACCGCCG is higher in “PBM E-score” value: 0.299 for the first, 0.405 for the second.

First: GACCGCCA
Second: CATCGCCG
The “PBM E-score” value of the first is higher: 0.317 for the first, 0.264 for the second.

Compared with AATCGCCG, AAGTTGGT is lower in “PBM E-score” value: 0.407 for the first, -0.133 for the second.

First: TCAGCAGA
Second: CTTGACTA
The “PBM E-score” value of the first is lower: -0.329 for the first, -0.193 for the second.

Going from CGGGAGGC to CGGTTCAG, the “PBM E-score” value rises from -0.136 to -0.0792.

Compared with ATGGCAAA, CCTAGGTC is lower in “PBM E-score” value: -0.0403 for the first, -0.15 for the second.

Going from ATGCTAAC to GGCAGTAC, the “PBM E-score” value rises from -0.0894 to 0.0214.

Going from AAGTGAAC to AAGCGCCA, the “PBM E-score” value rises from -0.129 to -0.0397.

Compared with AACCGCCG, AAGCGCCT is lower in “PBM E-score” value: 0.362 for the first, 0.0194 for the second.

First: AAGCGCCG
Second: AACCGCCA
The “PBM E-score” value of the first is higher: 0.396 for the first, 0.167 for the second.

Compared with AACCGCCT, TACATATA is higher in “PBM E-score” value: 0.0427 for the first, 0.0481 for the second.

Going from GGATTGAC to AGACTCCA, the “PBM E-score” value falls from -0.0821 to -0.139.

First: AGTCTGTG
Second: GATGGGTA
The “PBM E-score” value of the first is lower: -0.27 for the first, -0.205 for the second.

Compared with AGGTATTA, GGGTGGTA is lower in “PBM E-score” value: 0.212 for the first, -0.0756 for the second.

Going from CGGTAGTA to AGGTGGTA, the “PBM E-score” value falls from 0.385 to 0.165.

Compared with CGGTATCC, CGGTATCA is higher in “PBM E-score” value: 0.211 for the first, 0.364 for the second.

Going from GGGTATCA to AGGTAGTA, the “PBM E-score” value rises from -0.079 to 0.0131.

Going from CGGTATTC to CGGTGGTA, the “PBM E-score” value rises from 0.275 to 0.441.

First: CGGTATTA
Second: CGGTAGTC
The “PBM E-score” value of the first is higher: 0.472 for the first, 0.18 for the second.

Compared with GGAAAGCA, AGAGTGCT is lower in “PBM E-score” value: 0.024 for the first, -0.0924 for the second.

First: AGATCGGA
Second: TAGTCGAA
The “PBM E-score” value of the first is higher: 0.335 for the first, -0.0837 for the second.

Compared with AATAGCAG, AGCTATTA is higher in “PBM E-score” value: -0.0777 for the first, -0.041 for the second.

First: CGCTATTA
Second: GGCTATTA
The “PBM E-score” value of the first is higher: 0.357 for the first, -0.0171 for the second.

First: ACTGGCGC
Second: AGGGGGGA
The “PBM E-score” value of the first is higher: -0.0545 for the first, -0.38 for the second.

Going from GTATGGTA to ATCCCCGG, the “PBM E-score” value rises from -0.168 to 0.379.

Compared with ATCCCCGC, ATCCCGGG is lower in “PBM E-score” value: 0.453 for the first, 0.299 for the second.

Going from GTCCCCGA to ATCCCCCG, the “PBM E-score” value rises from 0.185 to 0.292.

First: ATCCCCGA
Second: CTCCCCGC
The “PBM E-score” value of the first is higher: 0.374 for the first, 0.248 for the second.

Compared with CTCCCCGA, ATCCCCCC is lower in “PBM E-score” value: 0.225 for the first, -0.0842 for the second.

First: ATTCGCAC
Second: GAAACGTA
The “PBM E-score” value of the first is higher: 0.00083 for the first, -0.0447 for the second.

Going from AAATGCTA to CCTTGGCA, the “PBM E-score” value falls from -0.223 to -0.227.

First: CGTTAACC
Second: GTACCAAC
The “PBM E-score” value of the first is higher: 0.0895 for the first, -0.00359 for the second.

First: ACCAGATC
Second: CTCTATGA
The “PBM E-score” value of the first is higher: -0.153 for the first, -0.245 for the second.

First: CCTGCTAG
Second: AGTCTCAT
The “PBM E-score” value of the first is higher: -0.0487 for the first, -0.154 for the second.

Going from CGCCACAC to ACGCCGCG, the “PBM E-score” value rises from 0.0326 to 0.361.

Compared with AAGCCGCT, ACGCCTCT is lower in “PBM E-score” value: 0.134 for the first, -0.306 for the second.

First: CAGCCGCC
Second: AAGCCGCG
The “PBM E-score” value of the first is lower: 0.0327 for the first, 0.287 for the second.

Compared with GCGCCGCC, AAGCCGTC is lower in “PBM E-score” value: 0.331 for the first, 0.243 for the second.

First: ACGCCGCT
Second: ACGCCGTG
The “PBM E-score” value of the first is higher: 0.383 for the first, 0.297 for the second.

First: CCGCCGCC
Second: ACGCCGTC
The “PBM E-score” value of the first is lower: 0.361 for the first, 0.405 for the second.

Compared with ACGCCGTA, AACTTCTT is lower in “PBM E-score” value: 0.204 for the first, -0.0358 for the second.

Compared with ATAGAGTA, CGTCTAAC is higher in “PBM E-score” value: -0.0125 for the first, 0.0919 for the second.

Compared with GGATAGGA, CAGCGCAA is lower in “PBM E-score” value: -0.00719 for the first, -0.0211 for the second.

Going from CGACAGTA to AGTGACGA, the “PBM E-score” value falls from 0.0893 to -0.191.

First: AGCTCCCC
Second: TACTAGCA
The “PBM E-score” value of the first is higher: -0.226 for the first, -0.277 for the second.

Compared with AGTGAAGA, ACTGAAGG is higher in “PBM E-score” value: -0.155 for the first, -0.139 for the second.

Compared with CATAGAGG, CCGCCGCA is higher in “PBM E-score” value: -0.173 for the first, 0.301 for the second.

First: ATGCCGCA
Second: CCGCGCCG
The “PBM E-score” value of the first is lower: 0.25 for the first, 0.288 for the second.

Compared with ATGCCGCG, AAGCCGCC is lower in “PBM E-score” value: 0.319 for the first, 0.245 for the second.

Compared with ACGCCGCC, ATGCCGCC is higher in “PBM E-score” value: 0.41 for the first, 0.423 for the second.

First: CCGCCGCG
Second: CAGCCGCG
The “PBM E-score” value of the first is higher: 0.363 for the first, 0.0138 for the second.

First: GCGCCGCA
Second: AGGCCGCC
The “PBM E-score” value of the first is lower: 0.268 for the first, 0.324 for the second.

Going from ACGCCGCA to AAGGGGAA, the “PBM E-score” value falls from 0.354 to -0.188.

Compared with AATGGATA, TGGACCAA is lower in “PBM E-score” value: 0.135 for the first, -0.112 for the second.

First: GTTACTTA
Second: CCGAGGAG
The “PBM E-score” value of the first is lower: 0.0421 for the first, 0.0924 for the second.

First: AGATCAAC
Second: GCGCCGTA
The “PBM E-score” value of the first is lower: -0.251 for the first, 0.253 for the second.

Compared with CCGCCGTC, CCGCCGTA is higher in “PBM E-score” value: 0.29 for the first, 0.381 for the second.

Compared with CATAAGCG, GTTGAGGA is lower in “PBM E-score” value: 0.0871 for the first, -0.203 for the second.

Compared with CTTTCACA, GCAAGACC is higher in “PBM E-score” value: -0.0931 for the first, 0.146 for the second.

Going from CCGATGCG to CGGAACTA, the “PBM E-score” value rises from 0.339 to 0.44.

First: AGGGGATA
Second: CGGAATTA
The “PBM E-score” value of the first is lower: 0.0586 for the first, 0.417 for the second.

Going from CGGAATTC to AGGAATTA, the “PBM E-score” value falls from 0.0284 to -0.00087.

Compared with CGGAACTC, CGGGGGAA is higher in “PBM E-score” value: 0.0793 for the first, 0.257 for the second.

First: CGGGGATA
Second: GGGGGAAA
The “PBM E-score” value of the first is higher: 0.478 for the first, 0.165 for the second.

First: CGGGGAAA
Second: AGGAACTA
The “PBM E-score” value of the first is higher: 0.385 for the first, 0.0488 for the second.

Going from GGGGGATA to AGAATGGG, the “PBM E-score” value falls from 0.13 to -0.212.

Going from CCTTGACA to GCTTTTAC, the “PBM E-score” value rises from -0.071 to 0.265.

Going from ACGTCGTC to AAAGTTTG, the “PBM E-score” value falls from -0.0716 to -0.169.

Compared with CGGCCGCA, TGTAACAA is lower in “PBM E-score” value: 0.235 for the first, -0.111 for the second.

First: GAATCTCA
Second: GGTCGCGA
The “PBM E-score” value of the first is lower: -0.131 for the first, -0.0386 for the second.

Going from GGGAAATA to AGGGAATA, the “PBM E-score” value falls from 0.134 to 0.0674.

Compared with CGGGATTC, CGGAAATA is higher in “PBM E-score” value: 0.219 for the first, 0.399 for the second.

Going from CGGAAGTC to GGGGAATA, the “PBM E-score” value falls from 0.204 to 0.174.

First: CGGGATTA
Second: AGGAAGTA
The “PBM E-score” value of the first is higher: 0.471 for the first, 0.0105 for the second.

Going from CGGAAGTA to CGGAAATC, the “PBM E-score” value falls from 0.352 to 0.0555.

First: CGGGAATA
Second: AGGGATTA
The “PBM E-score” value of the first is higher: 0.456 for the first, 0.0519 for the second.
